Measured values: PubChem BioAssay
The source made the active and inactive calls.

The compounds below were run against Luciferin 4-monooxygenase (Photinus pyralis) (UniProt P08659) (assay: firefly luciferase enzyme inhibitors, primary screen, biochemical, luminescence, purified enzyme, 2006 set (AID 1141;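 note: cell-free assay with purified firefly luciferase at 100 ng per well in PBS; test concentration not given here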)). Settings: SteadyGlo luminescence, 30 min, higher = more signal, called active from +8 up or from −8 down.
Sequence of Luciferin 4-monooxygenase (Photinus pyralis) (P08659 whole entry, looked up): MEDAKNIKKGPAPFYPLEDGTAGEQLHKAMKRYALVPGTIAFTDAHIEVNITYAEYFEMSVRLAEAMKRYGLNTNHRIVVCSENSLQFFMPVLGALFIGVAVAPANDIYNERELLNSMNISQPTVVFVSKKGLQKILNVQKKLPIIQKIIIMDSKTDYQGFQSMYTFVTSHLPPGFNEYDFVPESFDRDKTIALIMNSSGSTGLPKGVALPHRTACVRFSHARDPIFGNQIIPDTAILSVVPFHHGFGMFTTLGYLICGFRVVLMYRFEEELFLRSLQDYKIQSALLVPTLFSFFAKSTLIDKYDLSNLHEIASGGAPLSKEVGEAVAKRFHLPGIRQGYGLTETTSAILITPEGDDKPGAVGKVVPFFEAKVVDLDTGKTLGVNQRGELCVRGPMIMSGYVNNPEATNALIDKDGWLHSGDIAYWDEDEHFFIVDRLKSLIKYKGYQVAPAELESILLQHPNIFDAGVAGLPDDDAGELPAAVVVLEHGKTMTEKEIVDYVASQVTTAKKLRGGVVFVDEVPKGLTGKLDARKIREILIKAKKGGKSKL

z-score, inactive:
COc1ccc(CCN2C(=O)[C@@]3(c4ccc([N+](=O)[O-])cc4)CC(=O)N(CC45CC6CC(CC(C6)C4)C5)[C@@H]3c3ccc(CO)cc32)cc1 -0.736
C=CCN1C(=O)[C@@]2(Cc3ccccc3)N=C(c3ccc(OCCCO)cc3)O[C@H]2c2ccccc21 -5.51
CN1CCC(CCCO)=CC1C1CC1 (stereo unspecified) -0.703
CC(C)N1CC=CC23O[C@@H]4/C=C\CCCOC(=O)C4[C@H]2C(=O)N(CCCCCO)[C@@H]3C1=O (stereo partly specified) -1.32
COCCOC(=O)N1C(=O)[C@@]2(c3cc(C#CCC(C(=O)OC)C(=O)OC)ccc31)[C@H](C(=O)N1CCN(c3ncccn3)CC1)[C@H]1C(=O)O[C@H](c3ccccc3)[C@H](c3ccccc3)N1[C@@H]2c1ccc(O)cc1 -1
CCC(=O)[C@]12O[C@@]3([C@@H]4C(=O)OCC[C@@H]41)N(Cc1ccccc1)C(C)=C(C(=O)OC)[C@@H](c1ccccc1)N3C2=O -1.36
COC(=O)[C@@]1(Cc2ccc(OC)cc2)[C@H]2c3cc(C(=O)N(C)C)n(Cc4ccc(C)c(F)c4F)c3C[C@H]2CN1C(=O)c1ccccc1 2.24
COc1cc(CO)cc(I)c1O[C@H]1C=C(C(=O)NCCO)C[C@@H](NCCc2c[nH]c3ccccc23)[C@@H]1O 0.47
Cc1ccc(N2C(=O)c3ccccc3[C@](C)(C(=O)O)[C@@H]2c2ccc(CO)cc2)nc1 -1.46
COC(=O)[C@@]1(Cc2ccccc2)[C@H]2c3cc(C(=O)N4CCCC4)n(CCN4CNCC4=O)c3C[C@H]2CN1C(=O)c1ccccc1 2.42
CO[C@@H]1COC(=O)[C@H](C)NC(=O)CC=C[C@@H](C)[C@H](OC)COC(=O)[C@H](C)NC(=O)CC=C[C@H]1C -1.57
C=C(COC)/C(=C/C[C@@H](OC(C)=O)c1cccc(OCCO)c1)c1cc(C(=O)OC)ccc1OC -2.09
CCOC(=O)C[C@H]1[C@H](OC(=O)c2ccccc2-c2ccccc2)[C@@H](NC(=O)c2ccc(-c3ccccc3)cc2)c2cc(OCCCO)ccc2N1C(=O)Cc1ccc(OC)cc1 0.393
[N-]=[N+]=NCc1ccccc1C[C@]1(C(=O)N2CCCCC2)N=C(c2ccc(OCCCO)cc2)O[C@H]1c1ccccc1CN=[N+]=[N-] -1.02
CO[C@H]1COC(=O)[C@@H](OCc2ccccc2)C=C[C@H](C)[C@@H](OC)COC(=O)[C@H](OCc2ccccc2)C=C[C@@H]1C -1.99
COCCOC(=O)N1C(=O)[C@@]2(c3cc(C#CCNC(N)=O)ccc31)[C@H](c1ccc(OCCO)cc1)N1[C@H](c3ccccc3)[C@H](c3ccccc3)OC(=O)[C@H]1[C@@H]2C(=O)Nc1nc2ccccc2s1 -3.42
CCOC(=O)C1=CC[C@@H](c2ccc(-c3ccc(OCc4ccccc4)cc3)c(OC)c2)N(S(=O)(=O)c2ccc(C)cc2)[C@H]1c1ccccc1 -3.26
Cc1ccc(S[C@]2(C(=O)O)CC(=O)N(Cc3ccccc3)[C@@H]2c2ccc(CO)cc2)cc1 -1.32
Cc1ccc(S[C@]2(C(=O)NC(C)C)CC(=O)N(Cc3cc(C(F)(F)F)cc(C(F)(F)F)c3)[C@@H]2c2ccc(CO)cc2I)cc1 0.819
CO[C@@H]1COC(=O)[C@H](COCc2ccccc2)NC(=O)CC=C[C@@H](C)[C@H](OC)COC(=O)[C@H](COCc2ccccc2)NC(=O)CC=C[C@H]1C -0.901
CCC1=C2CN(Cc3ccccc3Br)[C@@H]([C@@H](O)Cc3ccccc3)C2C=CCC1 (stereo partly specified) -0.852
COCCOC(=O)N1C(=O)[C@@]2(c3cc(C#CCC(C(=O)OC)C(=O)OC)ccc31)[C@H](c1ccccc1OCCO)N1[C@H](c3ccccc3)[C@H](c3ccccc3)OC(=O)[C@H]1[C@@H]2C(=O)N1CCCCCCC1 0.406
CO[C@@H]1COC(=O)[C@@H]2CCCN2C(=O)CC=C[C@@H](C)[C@H](OC)COC(=O)[C@@H]2CCCN2C(=O)CC=C[C@H]1C -1.44
C=C(COC)/C(=C/C[C@H](OC(C)=O)c1ccc(OCCO)cc1)c1cnc2ccccc2c1 -1.81
CC(=O)Nc1ccc([C@H]2[C@H](C)CC[C@H]3C(=O)N4[C@@H](CC[C@@H](C)[C@@H]4c4ccc(NC(C)=O)cc4)C(=O)N32)cc1 -0.765
CN(C)CCCC[C@@H]1NC(=O)[C@@H]2C[C@H](C(=O)O)[C@H](c3ccc(O)cc3)N2C1=O -0.486
C[C@@H]1CC[C@H]2C(=O)N3[C@@H](CC[C@@H](C)[C@@H]3c3cccc(N4CCOCC4)c3)C(=O)N2[C@H]1c1cccc(Br)c1 -1.13
CCCN1C(=O)[C@@]2(CCS(=O)(=O)c3ccccc3)N=C(c3ccc(OCCCO)cc3)O[C@H]2c2ccccc21 -0.869
O=C(O)[C@@H]1Cc2c([nH]c3ccccc23)[C@@H](c2ccccc2)N1 -0.0866
C[C@@H]1CC[C@H]2C(=O)N3CCC[C@H]3C(=O)N2[C@H]1c1ccc(Br)cc1 -1.02
CCC#CCN(Cc1ccccc1Br)[C@H](/C=C/c1ccccc1)[C@@H](O)Cc1ccccc1 -0.686
[N-]=[N+]=NCc1ccccc1C[C@]1(C(N)=O)N=C(c2ccc(OCCCO)cc2)O[C@H]1c1ccccc1CN=[N+]=[N-] -3.84
C=CCC(OC(C)=O)[C@@H]1[C@@H](N(Cc2ccc(-c3ccccc3)cc2)C(=O)c2ccc(-c3ccccc3)cc2)c2cc(OCCCO)ccc2N1C(=O)Cc1ccc(OC)cc1 (stereo partly specified) -0.115
O=C1C[C@@](C(=O)NC2CC2)(c2ccc([N+](=O)[O-])cc2)[C@@H](c2ccc(CO)cc2I)N1CC12CC3CC(CC(C3)C1)C2 -0.318
Cc1ccc(N2C(=O)c3ccccc3[C@@H](C(=O)NCC(F)(F)F)[C@@H]2c2ccc(CO)cc2)nc1 -0.642
C=CC[C@]1(C(=O)O)N=C(c2ccc(OCCCO)cc2)O[C@H]1c1ccccc1 -1.8
